Among the data in PubChem BioAssay AID1645872 (National Center for Advancing Translational Sciences (NCATS), 2021) are Potency values, retold here.

Each structure is given as a SMILES string. Results filed as inconclusive are left out. Activity calls are given as the source filed them. The call rests on the fitted dose curve; in most records, active means well fitted inhibition curve with a large enough effect; inconclusive means small, poorly fitted or top-dose-only effect; inactive means flat fitted curve, though single readings scatter.

The target of this test is Papain (Carica papaya) (UniProt P00784). Kind of test: Confirmatory qHTS assay for inhibitors of the protease papain. Particulars: papain Z-FR-AMC cleavage, fluorescence. The source says: Principal Investigator: Sam Michael National Center for Advancing Translational Sciences, National Institutes of Health, Rockville, MD Current high-throughput screening (HTS) assay validation is often a manual process, though this can be enhanced by design-of-experiment approaches. An artificial intelligence-driven (AI/ML) assay optimization was developed as part of the NCATS A Specialized Platform for Innovative Research Exploration (ASPIRE) Initiative to accelerate preclinical drug discovery. We describe the development of an autonomous Cloud-based computational driven assay optimization system using the Kebotix adaptive optimization algorithm. […]
PROTOCOL TABLE SEQUENCE No. (e.g., 1, 2, 3, etc.); PARAMETER (e.g., Cells, Incubation, Reagent, etc.); VALUE and DESCRIPTION. 1; Reagent; 3 uL; 4/3x Enzyme solution (working concentration of 5 nM) or 3 uL buffer 2; Compounds; 17 nL; library compounds and controls (working concentration of 169 nM - […]) 3; Time; 15 min; room temperature incubation 4; Reagent; 1 uL; 4x 2 uM Z-FR-AMC substrate 5; Centrifugation; 1000 rpm; 15 sec centrigure 6; Detection; Fluorescence Read 1; ViewLux plate reader 7; Time; 10 min; room temperature incubation 8; Detection; Fluorescence Read 2; ViewLux plate reader NOTES (numbers refer to Sequence numbers above; values are from representative experiments) 1; Dispense 3 uL of [4/3x] […]
On the technique in general: qHTS replaces the single test concentration by a dilution series.

Chain of Papain (Carica papaya) (P00784 whole entry, looked up): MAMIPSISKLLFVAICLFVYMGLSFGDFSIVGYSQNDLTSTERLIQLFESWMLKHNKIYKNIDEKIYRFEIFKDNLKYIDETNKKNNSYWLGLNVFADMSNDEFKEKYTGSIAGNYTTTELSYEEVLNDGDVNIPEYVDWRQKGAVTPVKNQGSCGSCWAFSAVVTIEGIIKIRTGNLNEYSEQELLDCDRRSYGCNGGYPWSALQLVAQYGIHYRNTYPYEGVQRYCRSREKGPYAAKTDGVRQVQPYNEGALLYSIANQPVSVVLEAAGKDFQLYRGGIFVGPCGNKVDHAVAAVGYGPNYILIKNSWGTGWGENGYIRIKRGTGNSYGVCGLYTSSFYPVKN

With `Cc1ccc(S(=O)(=O)N[C@@H](CCCCN)C(=O)CCl)cc1`, the Potency was 647 nM (active).
